Here are results for 15 molecules from PubChem BioAssay (NCI).

The panel holds about 83,000 compounds, 20% with a hit somewhere; the sample as a whole holds those more often.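 Activity criterion: percent growth below 10, measured after cells in 96-well plates were exposed to a single compound concentration for 48 hours.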 Active and inactive are the calls of the source.

In this assay the test system is HL-60(TB) leukemia. The experiment in a line: NCI-60 one-dose screen, 48 h (100 = growth as untreated, 0 = no growth, -100 = all killed). Conditions: 10 µM unless noted.
On to `CC(C)Sc1nc(NCCc2c[nH]c3ccccc23)c(C#N)c(-c2ccc(F)cc2)n1`, for which the growth was 27% (inactive). The value for `CCCCCCCCc1ccc(C(=O)Nc2cccc(O)c2)cc1` was 56.5% (inactive); that for `CCOC(=O)COc1c(OC)c(OC)cc2oc(-c3cccc(C(=O)Nc4ccc(Cl)cc4)c3)cc(=O)c12` was 97.6% (inactive). As for `C=CCn1c(O)c(N=Nc2nc(-c3cc4ccccc4oc3=O)cs2)c2ccccc21`, the growth was 111% (inactive). The value for `Cc1ccccc1[C@H]1C(C(=O)c2ccc(Cl)cc2)C2(N[C@@H]1c1ccccc1)C(=O)Nc1ccccc12` (stereo not given in full) was -18.1% (active). The value for `CC1CCCCN1CCCNC(=O)N/C(N)=N/c1nc2ccccc2s1` (stereo not given) was 19.5% (inactive); that for `Nc1cc(-c2c[nH]c3ccc(Br)cc23)nc2cc(-c3c[nH]c4ccccc34)nn12` was -15% (active). Consider `Cc1ccc(Cl)cc1NC(=O)Nc1nc2ccc([N+](=O)[O-])cc2s1`, for which the growth was 1.69% (active). As for `OCc1[nH]nc2cc(Nc3ncc4ccc(Br)c(OC5CCC(O)CC5)c4n3)ccc12` (stereo not given), the figure is -40.1% (active); as for `N#Cc1c(NC(=O)c2ccc(C(F)(F)F)cc2C(F)(F)F)sc2c1CCC(=O)C2`, -24% (active).

As for `O=S(=O)(Nc1cccc(-n2cnc3cc(-c4ccc(O)cc4)ccc32)c1)C1CC1`, the growth is -19.9% (active). The value for `N#CCc1nnc(NC(=O)c2ccc(-n3c(=O)[nH]c4ccccc4c3=O)cc2)s1` was 86% (inactive); that for `CC(=O)c1c2c(c3ccc4c5ccccc5ccc4n13)C(=O)c1ccccc1C2=O` was 94.2% (inactive). As to `O=C(Cc1c(-c2cccc([N+](=O)[O-])c2)n(-c2ncnc3c2c(-c2ccccc2)c(-c2ccccc2)n3Cc2ccccc2)[nH]c1=O)c1ccc(Cl)c(Cl)c1`, the growth is 11.6% (inactive). Regarding `C/C(=N\N=C1/C(=O)Nc2ccccc21)c1ccc2c(c1)Nc1ccccc1S2`, the growth is 63.6% (inactive).
